# Data: PubChem BioAssay AID1445 (SRMLSC, 2008)
# Out of some 220,000 compounds screened, about 910 (0.41%) were called active. Only a selection was taken, and actives are over-represented in it overall. Potency and affinity values are given separately. A number with no mark means an inactive call.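 The calls were made as follows: active = primary inhibition above the hit cutoff, then over 50% inhibition at one or more dose response concentrations (cut at about 23% in these data, passing the limit was not always enough); inconclusive = conflicting primary data, or primary hits not chosen for dose response; inactive = low primary inhibition, or under 50% at every dose.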
# Molecular target: Aminopeptidase N (Plasmodium falciparum (isolate 3D7)) (UniProt O96935)
# Test: malaria alanyl aminopeptidase activity blockers – biochemical, fluorogenic H-Leu-NHMec substrate, 1536-well (AID 1445);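 also: plate controls were DMSO full reaction for no effect and no enzyme background for full effect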
# Details: recombinant M1AAP, H-Leu-NHMec fluorogenic kinetic assay
# [1] = at 30 µM, active compounds read high unless noted
# Sequence of Aminopeptidase N (Plasmodium falciparum (isolate 3D7)) (O96935 whole entry, looked up): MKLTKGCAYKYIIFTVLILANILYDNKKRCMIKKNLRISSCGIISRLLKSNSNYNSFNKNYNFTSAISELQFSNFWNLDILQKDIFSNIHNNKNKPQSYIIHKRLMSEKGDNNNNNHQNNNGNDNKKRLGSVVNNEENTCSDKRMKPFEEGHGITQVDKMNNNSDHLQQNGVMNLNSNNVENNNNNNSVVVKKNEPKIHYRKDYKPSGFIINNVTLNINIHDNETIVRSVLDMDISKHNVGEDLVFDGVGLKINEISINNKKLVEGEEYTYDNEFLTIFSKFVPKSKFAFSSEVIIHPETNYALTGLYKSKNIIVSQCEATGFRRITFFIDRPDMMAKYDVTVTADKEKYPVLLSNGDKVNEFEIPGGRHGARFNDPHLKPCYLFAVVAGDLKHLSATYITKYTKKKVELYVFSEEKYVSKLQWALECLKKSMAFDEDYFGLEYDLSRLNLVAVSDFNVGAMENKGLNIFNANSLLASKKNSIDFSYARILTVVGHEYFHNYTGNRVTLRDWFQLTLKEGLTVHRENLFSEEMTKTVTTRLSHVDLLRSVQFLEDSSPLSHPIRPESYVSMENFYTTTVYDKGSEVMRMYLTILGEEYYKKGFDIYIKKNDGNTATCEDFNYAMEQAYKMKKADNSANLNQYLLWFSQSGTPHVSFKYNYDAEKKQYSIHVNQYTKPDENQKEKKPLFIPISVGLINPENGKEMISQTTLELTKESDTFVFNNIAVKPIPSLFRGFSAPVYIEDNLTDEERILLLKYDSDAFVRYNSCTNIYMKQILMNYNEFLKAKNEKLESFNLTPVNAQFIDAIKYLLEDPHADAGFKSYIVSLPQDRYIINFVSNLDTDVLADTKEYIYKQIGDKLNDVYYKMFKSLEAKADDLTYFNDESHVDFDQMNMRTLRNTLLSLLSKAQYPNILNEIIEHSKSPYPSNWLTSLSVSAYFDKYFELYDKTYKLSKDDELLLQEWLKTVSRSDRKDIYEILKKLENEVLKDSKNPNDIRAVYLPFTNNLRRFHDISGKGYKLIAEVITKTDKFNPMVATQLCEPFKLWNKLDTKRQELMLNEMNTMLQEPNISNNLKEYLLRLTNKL
compound,measurement,setting,value
Cc1ccnc(NS(=O)(=O)c2ccc(NC(=O)c3cncc(Br)c3)cc2)n1,inhibition,[1],-0.33%
CCOC(=O)c1c(NC(=O)CSc2nnc(C)c(=O)[nH]2)sc(C)c1C,inhibition,[1],6.77%
O=C1CNC(=O)/C1=C\N1CCN(C(c2ccccc2)c2ccccc2)CC1,inhibition,[1],10.1%
CCn1cc(C(=O)O)c(=O)c2cc(F)c(N/N=C/c3ccccc3[N+](=O)[O-])cc21,inhibition,[1],-4.53%
CCN1C(=S)SC(=O)C1=C1C=C(C)N(Cc2ccco2)C(C)=C1,inhibition,[1],12.6%
O=C(Cn1cc(C(F)(F)F)ccc1=O)N/N=C/c1ccccc1O,inhibition,[1],1.53%
COc1ccc(NS(=O)(=O)c2cccs2)c(OC)c1,inhibition,[1],5.44%
O=C(N/N=C\c1ccc(O)c([N+](=O)[O-])c1)C1COc2ccccc2O1 (stereo not given),inhibition,[1],21.5%
C=CCn1c(N)cc(=O)nc1SC(C)C(=O)Nc1cccc2ccccc12 (stereo not given),inhibition,[1],14%
CC1Cc2cc(/C(O)=C3\C(=O)C(=O)N(CCN(C)C)C3c3ccccc3F)ccc2O1 (stereo not given),inhibition,[1],-2.37%
COC(=O)CCP(=O)(O)Cc1ccccc1CP(=O)(O)CCC(=O)OC,inhibition,[1],25.9% (active)
C=CCNc1cc(C(F)(F)F)nc(-c2ccccn2)n1,inhibition,[1],-2.8%
CC(=O)Nc1ccc(Nc2nc3ccccc3nc2NS(=O)(=O)c2ccccc2)cc1,inhibition,[1],14.8%
CC(C(=O)N1CCN(C)CC1)N1C(=O)c2ccccc2C1=O (stereo not given),inhibition,[1],7.24%
CCOC(=O)c1sc2nc(C(C)C)c3c(c2c1N)CC(C)(C)OC3,inhibition,[1],22.1%
CC(C)CCNC(=O)CNC(=S)N(Cc1ccccc1)Cc1cccnc1,inhibition,[1],-3.15%
CC(=O)Nc1ccc2nc(-c3ccncc3)[nH]c2c1,inhibition,[1],10.3%
COC(=O)c1ccc(OS(=O)(=O)N(C)C)cc1,inhibition,[1],-0.39%
CSc1ccccc1C(=O)C1CCCN(C(=O)c2ccc(N3CCOCC3)cc2)C1 (stereo not given),inhibition,[1],0.54%
CCOC(=O)Cn1c(=O)c2c(nc(N3CCOCC3)n2C)n(C)c1=O,inhibition,[1],0.98%
CCOc1ccc2nc(NC(=O)CSc3ccc(Cl)cc3)sc2c1,inhibition,[1],2.68%
COc1ccc(Oc2c(C)oc3c(CN(C)C)c(O)ccc3c2=O)cc1,inhibition,[1],2.59%
O=C(COC(=O)c1cccs1)NC1CCCCC1,inhibition,[1],4.47%
CCC1=NN2C(=N)/C(=C\c3ccc(OCc4cc(=O)n5nc(CC)sc5n4)c(OC)c3)C(=O)N=C2S1,inhibition,[1],32.8%
COc1ccc(C)cc1NC(=O)c1cc2ccccc2o1,inhibition,[1],-2.39%
Oc1c(Cl)cc(Cl)c2cccnc12,inhibition,[1],-7.26%
CCCn1c(CNc2ccccc2O)nc2ccccc21,inhibition,[1],0.88%
COc1ccc(Cn2nnc3c(=O)[nH]c(C(=O)NCCc4ccc(F)cc4)nc32)cc1OC,inhibition,[1],24.5% (active)
Cn1nnnc1Sc1c(Cl)cccc1[N+](=O)[O-],inhibition,[1],-3.63%
C=CCn1c(COc2ccccc2)nnc1SCC(=O)O,inhibition,[1],0.9%
CCOC(=O)c1cccc(Nc2ncnc3ccccc23)c1,inhibition,[1],6.34%
CSc1cccc(-n2cc(-c3ccc4c(c3)OCO4)[nH]c2=O)c1,inhibition,[1],25.8% (active)
COc1ccc(C2=NN(c3ccccc3)C(=O)/C2=C\c2ccc(O)c(OC)c2)cc1,inhibition,[1],8.38%
CCCn1c(-c2ccc[nH]c2=O)nc2ccccc21,inhibition,[1],4.86%
CCS(=O)(=O)N1CCC(C(=O)NCc2ccc3c(c2)OCO3)CC1,inhibition,[1],21.3%
COc1cccc(OC)c1C(=O)Nn1c(-c2cccs2)nc2ccccc2c1=O,inhibition,[1],1.67%
COc1cc(/C=C2\SC(N)=NC2=O)ccc1OCC(=O)Nc1ccc(C)cc1,inhibition,[1],10%
CCOC(=O)C1ON2CCCCC2C1(O)C(F)(F)F (stereo not given),inhibition,[1],4.11%
C=CCn1c(CCNC(=O)c2ccccc2F)nnc1SCC(=O)Nc1nc(C)cs1,inhibition,[1],-1.07%
COc1ccc(S(=O)(=O)Nc2nncs2)cc1,inhibition,[1],-0.42%
COc1ccccc1NC(=O)Cc1noc(CSc2nnc(C)n2C)n1,inhibition,[1],-2.44%
CCN(CC)CCSc1nc2ccc(OC)cc2[nH]1,inhibition,[1],1.77%
CCn1c(COc2cccc(OC)c2)nnc1SCC(=O)Nc1cccc(OC)c1,inhibition,[1],-3.8%
CSc1nnc(-c2ccccc2N=Cc2c(C)[nH]n(-c3ccccc3)c2=O)c(=O)[nH]1,inhibition,[1],11.9%
COc1ccc(S(=O)(=O)N2CCOCC2)cc1NC(=O)CO/N=C/c1ccccc1OC(F)F,inhibition,[1],8.16%
NS(=O)(=O)c1ccc(N2N=C(c3ccc(Br)cc3)CC2c2ccc(F)cc2)cc1 (stereo not given),inhibition,[1],5.03%
O=C(/C(=C/O)N=Nc1ccc(Cl)cc1)c1ccncc1,inhibition,[1],0.62%
O=C(c1ccco1)N1CCN(Cc2cccnc2)CC1,inhibition,[1],3.43%
Cc1oc2cc(O)cc(O)c2c(=O)c1-c1ccc2c(c1)OCCCO2,inhibition,[1],-10.6%
COCCCNCCOCCOc1c(OC)cccc1OC,inhibition,[1],-5.39%
CCOC(=O)c1ccc(C(=O)OCC)nc1,inhibition,[1],-0.25%
Cc1nc(CNC(=O)c2cc(COc3ccc(F)cc3Cl)on2)cs1,inhibition,[1],3.28%
COc1ccc2cc3cc(C(=O)NCC4COc5ccccc5O4)oc3nc2c1 (stereo not given),inhibition,[1],3.66%
CCc1c(C)c2cc(Cl)c(O)c(CN3CCCCC3)c2oc1=O,inhibition,[1],-1.01%
O=C(c1ccco1)N1N=C(c2ccc(Br)cc2)CC1(O)C(F)(F)F (stereo not given),inhibition,[1],-1.14%
O=C(Nc1ccc(OCC(F)(F)C(F)F)cc1)c1ccncc1,inhibition,[1],3.56%
Cc1cccc(C)c1OCC(=O)NCc1nnc(SCC(=O)NC2CCCCC2)n1C,inhibition,[1],3.03%
COc1ccccc1NS(=O)(=O)c1ccc(N/N=C/c2ccccc2OCC(=O)O)c([N+](=O)[O-])c1,inhibition,[1],13.1%
N=c1c(C(=O)NC2CCCC2)cc2c(=O)n3ccccc3nc2n1CCN1CCOCC1,inhibition,[1],12.5%
O=C(NNC(=S)Nc1ccc(F)cc1)C1[C@H]2CCCC[C@@H]12 (stereo not given in full),inhibition,[1],-16.1%
Cc1c(NC(=O)C(C)OC(=O)[C@@H](NC(=O)c2ccccc2)C(C)C)c(=O)n(-c2ccccc2)n1C (stereo not given in full),inhibition,[1],11.4%
CC(C)OC(=O)CSc1ncnc2c1cnn2Cc1ccccc1,inhibition,[1],0.69%
CC(=O)N1CCN(Cc2nc3cc(NC(=O)c4cccc(Br)c4)ccc3n2C)CC1,inhibition,[1],4.84%
Cc1ccc(N/C=C2/Sc3ccccc3NC2=O)cc1,inhibition,[1],-2.38%
COc1ccc(S(=O)(=O)N2CCC(C(=O)NCc3cccs3)CC2)cc1,inhibition,[1],6.28%
Cc1onc(-c2ccncc2)c1C(=O)O,inhibition,[1],0.4%
CCCCN(CC)C(=O)c1cc2cc3ccc(OC)cc3nc2o1,inhibition,[1],13.7%
Cn1c(Cc2ccccc2)nnc1SCC(=O)NC1CCCCC1,inhibition,[1],-1.27%
COC(=O)CNC(=O)C(C)NC(=O)OCc1ccccc1 (stereo not given),inhibition,[1],3.83%
COc1cc(C2c3c(-c4ccccc4O)n[nH]c3C(=O)N2Cc2ccco2)cc(OC)c1OC (stereo not given),inhibition,[1],3.24%
CCOc1cc(/C=C2\SC(=O)N=C2N)ccc1O,inhibition,[1],22%
CCC(CC)c1nnc(NC(=O)c2ccc3ccccc3n2)s1,inhibition,[1],44%
CC1=C(C#N)C(=O)NC(=O)/C1=C\c1ccc(-c2ccc(C)cc2[N+](=O)[O-])o1,inhibition,[1],20.8%
CCCCOC(=O)Nc1nnc(CCOCC)s1,inhibition,[1],2.38%
CCOC(=O)CSc1ccc(S(=O)(=O)N2CCCC2)cc1[N+](=O)[O-],inhibition,[1],-0.65%
C=C(Br)Cn1c(CCC)nc2ccccc21,inhibition,[1],-1.16%
C[C@@H]1Cc2c(O)c(O)cc(O)c2C(=O)O1,inhibition,[1],-2.7%
Cn1ncc2cc(NC(N)=S)ccc21,inhibition,[1],5.67%
CCOc1cc(/C=C2/SC(=O)N(CC(=O)N3CCc4ccccc4C3)C2=O)ccc1OCC(=O)O,inhibition,[1],12.8%
CCC(C)(C)NC(=O)C(c1cccnc1)N(C(=O)c1csnn1)c1ccccc1 (stereo not given),inhibition,[1],-0.28%
N#C/C(=C/c1ccc(F)cc1)S(=O)(=O)c1ccccc1,inhibition,[1],-4.5%
CC(=O)Nc1cccc(NC(=O)C2CCCN2C(=O)Nc2ccccc2C)c1 (stereo not given),inhibition,[1],-3.25%
COc1ccc(Nc2nc(C(=O)N(CCO)Cc3ccccc3)cs2)cc1,inhibition,[1],0.85%
Cc1ccc(NC(=O)CC2NCCN(Cc3ccccc3)C2=O)cc1 (stereo not given),inhibition,[1],8.69%
Cc1ccc(N(CC(=O)NN=C2CCN(C)CC2)S(=O)(=O)c2ccccc2)c(C)c1,inhibition,[1],-0.06%
O=C(Cn1cnc([N+](=O)[O-])n1)N/N=C/c1ccc2ccccc2c1,inhibition,[1],10.2%
CCOC(=O)N1CCN(c2c(NCCCN(C)c3ccccc3)c(=O)c2=O)CC1,inhibition,[1],6.93%
CCCc1nnc(NC(=O)Cn2c(=O)oc3ccccc32)s1,inhibition,[1],-0.7%
CCOC(=O)C(CC)/C(C)=N/NC(=O)c1ccc([N+](=O)[O-])cc1 (stereo not given),inhibition,[1],2.15%
C=C1CCN([C@H](C(=O)NCc2ccco2)C(C)C)S(=O)(=O)c2ccccc21,inhibition,[1],11%
CC(=O)c1cccc(NC(=O)N2CCCC2C(=O)Nc2cc(C)ccc2C)c1 (stereo not given),inhibition,[1],-1.28%
COc1ccc(NC(=O)N2CCCC2C(=O)Nc2ccc(C)cc2)cc1 (stereo not given),inhibition,[1],-3.34%
CC1(C)CC(=O)C2=C(C1)N=C1SCCC(=O)N1C2c1cccc([N+](=O)[O-])c1 (stereo not given),inhibition,[1],18%
Cc1c(NS(=O)(=O)c2ccc(C(=O)NCc3ccccc3)cc2)c(=O)n(-c2ccccc2)n1C,inhibition,[1],0.49%
Cc1c(NC(=O)c2ccccc2NS(=O)(=O)c2ccc(Br)cc2)c(=O)n(-c2ccccc2)n1C,inhibition,[1],24.5% (active)
Cc1c(NS(=O)(=O)c2cccc(C(=O)NCc3ccncc3)c2)c(=O)n(-c2ccccc2)n1C,inhibition,[1],-2.28%
CC(=O)Nc1ccc(S(=O)(=O)Nc2c(C)n(C)n(-c3ccccc3)c2=O)cc1,inhibition,[1],0.31%
Cc1ccc(S(=O)(=O)Nc2c(C)n(C)n(-c3ccccc3)c2=O)cc1C(=O)NCc1ccccn1,inhibition,"at 30 µM, active compounds read high",28.8% (active)
same,inhibition,at 100 µM (top of the series),42.4%
Cc1c(NC(=O)c2ccccc2NS(=O)(=O)c2ccc(F)cc2)c(=O)n(-c2ccccc2)n1C,inhibition,[1],20.1%
